The results in this text go back to PubChem BioAssay AID2284333 (EPA ToxCast).

Inconclusive results are not listed. The source made the active and inactive calls. Rule for the calls: active = hit-call score of the fitted dose curve at least 0.9, where 1 is the maximum; inconclusive = response in the unintended direction; inactive = score below 0.9.

Chain of rainbow trout Glucocorticoid Receptor (GR), nr3c1 (gene 100136786) (P49843 whole entry, looked up): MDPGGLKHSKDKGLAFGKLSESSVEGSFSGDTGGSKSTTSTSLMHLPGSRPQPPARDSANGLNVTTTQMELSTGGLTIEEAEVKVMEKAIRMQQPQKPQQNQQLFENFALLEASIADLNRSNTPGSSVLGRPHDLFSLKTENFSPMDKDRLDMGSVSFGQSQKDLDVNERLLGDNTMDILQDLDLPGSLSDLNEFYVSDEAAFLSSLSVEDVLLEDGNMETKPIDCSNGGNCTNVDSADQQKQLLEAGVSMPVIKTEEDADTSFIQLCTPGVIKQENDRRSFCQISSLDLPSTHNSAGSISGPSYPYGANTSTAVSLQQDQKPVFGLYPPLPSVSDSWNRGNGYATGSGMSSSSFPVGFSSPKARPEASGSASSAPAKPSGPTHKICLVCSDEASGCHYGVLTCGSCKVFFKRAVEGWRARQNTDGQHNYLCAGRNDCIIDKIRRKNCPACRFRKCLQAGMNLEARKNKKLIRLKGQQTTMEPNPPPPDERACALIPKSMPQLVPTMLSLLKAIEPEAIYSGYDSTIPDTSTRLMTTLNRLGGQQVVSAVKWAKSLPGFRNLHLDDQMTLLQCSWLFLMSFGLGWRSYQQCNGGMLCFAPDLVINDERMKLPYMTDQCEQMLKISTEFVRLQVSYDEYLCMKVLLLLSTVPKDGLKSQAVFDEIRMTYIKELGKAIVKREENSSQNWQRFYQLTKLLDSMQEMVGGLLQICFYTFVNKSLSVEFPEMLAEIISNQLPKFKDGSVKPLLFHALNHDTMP

This assay has as its target rainbow trout Glucocorticoid Receptor (GR), nr3c1 (gene 100136786) (UniProt P49843). Description: ATG_rtGR_EcoTox2: Attagene TRANS-FACTORIAL EcoTox-2 HepG2 Assay for rainbow trout Glucocorticoid Receptor (GR). The method, then: ATG_EcoTox2 is a cell-based, multiplexed assay created by modifying the existing Attagene TRANS-FACTORIAL system to include a panel of nuclear receptors from some or all the following species: human (Homo sapiens), african clawed frog (Xenopus laevis), rainbow trout (Oncorhynchus mykiss), japanese medaka (Oryzias latipes), and zebrafish (Danio rerio). The ECOTOX2-FACTORIAL format uses HepG2, a human liver cell line, with measurements taken at 24 hours after chemical dosing in a 24-well plate. ATG_rtGR_EcoTox2 is one of 29 assay components calculated in the ATG_EcoTox2 assay. It is designed to make measurements of mRNA induction, a form of inducible reporter, as detected with fluorescence intensity signals by Reverse transcription polymerase chain reaction (RT-PCR) and Capillary electrophoresis technology.The assay endpoint ATG_rtGR_EcoTox2 was analyzed in the positive analysis fitting direction relative to DMSO as the negative control and baseline of activity. Using a type of inducible reporter, measures of mRNA for gain-of-signal activity can be used to understand the reporter gene at the transcription factor-level as they relate to the gene for glucocorticoid receptor. Furthermore, this assay endpoint can be referred to as a primary readout, because this assay has produced multiple assay endpoints where this one serves a reporter gene function. To generalize the intended target to other relatable targets, this assay endpoint is annotated to the nuclear receptor intended target family, where the subfamily is steroidal.
Human liver HepG2 cells are transiently transfected with multiple reporter transcription units (MRTUs) in 6-well plates using FuGene 6 reagent (Roche; 3 ml FuGene/1 mg DNA). The MRTU constructs are regulated by a cis-regulating element (promoter). Each RTU expresses a GAL4-UAS that regulates the transcription of a nearby target reporter gene sequence. A major difference between the CIS and TRANS system is that in CIS activities of endogenous TFs are measured, whereas the TRANS assay evaluates changes in activities of exogenous, chimeric NR-Gal4 proteins. […] At the end of 24 hour incubation, total RNA was isolated using TriZol reagent (Invitrogen). The isolated RNA is then reverse-transcribed using oligo(dT) primer and Mo-MLV reverse transcriptase (Invitrogen) with DNAse I (Ambion) treatment for 30 min. The one-tenth of the produced cDNA was amplified by PCR using Taq DNA polymerase (Invitrogen) and two reporter sequence-specific primers. The PCR products were fluorescently labeled by primer extension with 6-arboxyfluorescein (6-FAM) 5'-labeled reporter sequence-specific primer (2 min at 95 C, 20 s at 68 C and 10 min at 72 C) and these products were digested with 5U of HpaI (New England Biolabs) for 2h at 37 C. The fragments were purified using Qiaquick PCR columns (Qiagen), analyzed on an ABI 3130xL genetic analyzer (Applied Biosystems) with peak positions identified by using a set of X-rhodamine (ROX)-labeled MapMarker1000 molecular weight standards (BioVentures). The raw capillary electrophoresis data was processed using Attagraph software (Attagene).
With `CC(C)(Oc1ccc(Cl)cc1)C(=O)O`, the compound was called inactive.

For the compound `C=C(c1ccc(C(=O)O)cc1)c1cc2c(cc1C)C(C)(C)CCC2(C)C`, the outcome was inactive.

The term AC50 denotes the midpoint of the concentration-response curve, whichever way the signal moves. With `C[C@@H]1C[C@H]2[C@@H]3CCC4=CC(=O)C=C[C@]4(C)[C@@]3(F)[C@@H](O)C[C@]2(C)[C@@]1(O)C(=O)COP(=O)(O)O`, the AC50 is 20.6 nM (active).

`CC(c1cc2ccccc2s1)N(O)C(N)=O` (stereo unspecified): the outcome was inactive.

On to `CC(C)OC(=O)C(C)(C)Oc1ccc(C(=O)c2ccc(Cl)cc2)cc1`, for which the outcome was inactive.

Regarding `Cc1ccc(C)c(OCCCC(C)(C)C(=O)O)c1`, the outcome was inactive.
